Data from PubChem BioAssay (NCATS).
Results filed as inconclusive are left out. Values without a mark were called inactive. The source made the active and inactive calls. The call rests on the fitted dose curve; in most records, active means well fitted inhibition curve with a large enough effect; inconclusive means small, poorly fitted or top-dose-only effect; inactive means flat fitted curve, though single readings scatter.

tested on: CRL-7250; assay: Cytotoxic Profiling of Annotated Libraries Using Quantitative High-Throughput Screening (AID 1296008); conditions: Five cell lines viability, CellTiter-Glo ATP luminescence, 48-72 h; max response: active compounds read low; further: nearly all actives have a fitted effect of over 60% in size
Outline: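 Compounds were pin-transferred onto cells and incubated 48 or 72 hr at 37 degree Celsius, 95% humidity. CellTiter-Glo was added, plates sat 10 min at room temperature, then ATP-coupled luminescence was imaged as the viability read-out.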
On the % scale 0 is the no-effect control and ±100 the full control effect; potency means the concentration at half of the fitted maximal effect.

Structure (SMILES)	max response	Potency
CC1(C)CC[C@]2(C(=O)O[C@@H]3O[C@H](CO[C@@H]4O[C@H](CO)[C@@H](O)[C@H](O)[C@H]4O[C@@H]4O[C@H](CO)[C@H](O)[C@H](O)[C@H]4O)[C@@H](O)[C@H](O[C@@H]4O[C@H](CO)[C@@H](O)[C@H](O)[C@H]4O)[C@H]3O)CC[C@]3(C)C(=CCC4[C@@]5(C)CC[C@H](O[C@@H]6OC[C@@H](O)[C@H](O)[C@H]6O)[C@@](C)(C(=O)O)C5CC[C@]43C)[C@@H]2C1 (some centres not stated)	-1.09%	
CC(C)N(CCCCOCC(=O)NS(C)(=O)=O)c1cnc(-c2ccccc2)c(-c2ccccc2)n1	-11.5%	
C=C1C(=O)O[C@H](CCC)[C@H]1C(=O)O	3.05%	
CCC1C(=O)N(C)c2cnc(Nc3ccc(C(=O)NC4CCC(N5CCN(CC6CC6)CC5)CC4)cc3OC)nc2N1C(C)C (configuration not stated)		4.61 µM (active)
O=[N+]([O-])c1cn2c(n1)OCC(OCc1ccc(OC(F)(F)F)cc1)C2 (configuration not stated)	-10.3%	
COc1cc(C)c(C(=O)O[C@H]2[C@@H](OC(C)=O)[C@H](n3ccc(=O)[nH]c3=O)O[C@@H]2CO)c(OC)c1	-2.01%	
CN[C@H](CC(C)C)C(=O)N[C@H]1C(=O)N[C@@H](CC(N)=O)C(=O)N[C@H]2C(=O)N[C@H]3C(=O)N[C@H](C(=O)N[C@H](C(=O)O)c4cc(O)cc(O)c4-c4cc3ccc4O)[C@H](O[C@H]3C[C@](C)(N)[C@@H](O)[C@H](C)O3)c3ccc(c(Cl)c3)Oc3cc2cc(c3O[C@@H]2O[C@H](CO)[C@@H](O)[C@H](O)[C@H]2O[C@H]2C[C@](C)(NCc3ccc(-c4ccc(Cl)cc4)cc3)[C@@H](O)[C@H](C)O2)Oc2ccc(cc2Cl)[C@H]1O	0.406%	
